PubChem BioAssay (Tox21)
Inconclusive results are not listed. The source made the active and inactive calls. Unless noted, the call rests on the fitted dose curve; in most records, active means well fitted curve in the direction sought with a large enough effect in the repeat runs; inconclusive means weak or mixed curves; inactive means no such curve, though single readings can be large; an effect the other way counts as inactive or inconclusive.

Legend:
[1] = qHTS assay to identify small molecule antagonists of the estrogen receptor beta (ER-beta) signaling pathway - cell viability counter screen (AID 1259382);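 further: HEK293T cells carrying ER-beta-UAS-bla reporter stimulated with estradiol; series mostly up to about 92 µM; nearly all actives have a fitted effect of over 55% in size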
How it was run: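 Cytotoxicity counter screen multiplexed with the beta-lactamase antagonist assay: GripTite HEK293T ER-beta-bla cells were treated 16 hr with test chemicals in the presence of 1nM 17-beta-estradiol, and viability was measured by CellTiter-Glo.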

[2] = qHTS assay to identify small molecule agonists or antagonists of the thyroid stimulating hormone receptor (TSHR) signaling pathway - wild type cell line counter screen (AID 1259384; calls by dose curve)
How it was run: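 Wild-type HEK293 cells were plated 18 h at 37 C/5% CO2, pin-dosed with compound plus Ro20-1724 medium, held 30 min at room temperature, then given cAMP-d2 and anti-cAMP-cryptate; fluorescence was read after 1 h. Fifteen concentrations, triplicate.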

[3] = target: Thyrotropin receptor (Homo sapiens) (UniProt P16473); test: qHTS assay to identify small molecule antagonists of the thyroid stimulating hormone receptor (TSHR) signaling pathway (AID 1259385; calls by dose curve; further: nearly all actives have a fitted effect of over 20% in size)
Sequence of Thyrotropin receptor (Homo sapiens) (P16473 whole entry, looked up): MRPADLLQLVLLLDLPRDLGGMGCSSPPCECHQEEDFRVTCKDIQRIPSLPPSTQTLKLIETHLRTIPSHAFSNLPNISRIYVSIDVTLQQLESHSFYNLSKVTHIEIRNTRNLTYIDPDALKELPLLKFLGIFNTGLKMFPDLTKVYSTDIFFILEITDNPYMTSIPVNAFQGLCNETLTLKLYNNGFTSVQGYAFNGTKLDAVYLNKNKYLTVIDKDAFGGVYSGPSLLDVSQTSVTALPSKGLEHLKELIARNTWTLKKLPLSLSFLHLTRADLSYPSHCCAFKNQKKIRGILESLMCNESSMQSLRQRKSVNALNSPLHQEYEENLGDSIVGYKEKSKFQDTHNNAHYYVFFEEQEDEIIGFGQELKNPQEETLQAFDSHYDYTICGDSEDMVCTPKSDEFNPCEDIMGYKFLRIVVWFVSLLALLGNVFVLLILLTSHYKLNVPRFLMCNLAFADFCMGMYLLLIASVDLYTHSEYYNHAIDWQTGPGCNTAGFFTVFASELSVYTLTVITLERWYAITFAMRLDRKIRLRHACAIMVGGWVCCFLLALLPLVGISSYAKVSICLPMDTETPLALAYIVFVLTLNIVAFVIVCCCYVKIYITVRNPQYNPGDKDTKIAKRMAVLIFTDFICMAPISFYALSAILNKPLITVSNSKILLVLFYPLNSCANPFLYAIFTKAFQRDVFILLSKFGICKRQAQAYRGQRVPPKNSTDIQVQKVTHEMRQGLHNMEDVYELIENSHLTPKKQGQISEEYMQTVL
How it was run: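 TSHR-HEK293 cells were plated and held 18 h at 37C/5% CO2, then given compound plus Ro20-1724 and stimulated with TSH at 1.5 ng/mL final. After 30 min at room temperature, cAMP was detected with cAMP-d2/anti-cAMP-cryptate (1 h) by fluorescence.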

[4] = qHTS assay to identify small molecule agonists of the estrogen receptor alpha (ER-alpha) signaling pathway in the presence of an antagonist - cell viability counter screen (AID 1259386);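 further: series mostly up to about 92 µM; cells exposed to compounds for 22 h at 37 °C before the viability read; nearly all actives have a fitted effect of over 30% in size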
How it was run: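 Cytotoxicity was measured in parallel with the ERE-luciferase agonist screen, in the same wells. The cells were VM7Luc4E2, which endogenously express ER-alpha, and treatment was with compounds plus 10.0nM ICI-182,780 for 22hr.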

[5] = target: Progesterone receptor (Homo sapiens) (UniProt P06401); test: qHTS assay to identify small molecule antagonists of the progesterone receptor (PR) signaling pathway (AID 1346795; active means well fitted inhibition curve with a large enough effect in the signal ratio in the repeat runs, not every such curve was filed as active; the % refers to the signal ratio)
Sequence of Progesterone receptor (Homo sapiens) (P06401 whole entry, looked up): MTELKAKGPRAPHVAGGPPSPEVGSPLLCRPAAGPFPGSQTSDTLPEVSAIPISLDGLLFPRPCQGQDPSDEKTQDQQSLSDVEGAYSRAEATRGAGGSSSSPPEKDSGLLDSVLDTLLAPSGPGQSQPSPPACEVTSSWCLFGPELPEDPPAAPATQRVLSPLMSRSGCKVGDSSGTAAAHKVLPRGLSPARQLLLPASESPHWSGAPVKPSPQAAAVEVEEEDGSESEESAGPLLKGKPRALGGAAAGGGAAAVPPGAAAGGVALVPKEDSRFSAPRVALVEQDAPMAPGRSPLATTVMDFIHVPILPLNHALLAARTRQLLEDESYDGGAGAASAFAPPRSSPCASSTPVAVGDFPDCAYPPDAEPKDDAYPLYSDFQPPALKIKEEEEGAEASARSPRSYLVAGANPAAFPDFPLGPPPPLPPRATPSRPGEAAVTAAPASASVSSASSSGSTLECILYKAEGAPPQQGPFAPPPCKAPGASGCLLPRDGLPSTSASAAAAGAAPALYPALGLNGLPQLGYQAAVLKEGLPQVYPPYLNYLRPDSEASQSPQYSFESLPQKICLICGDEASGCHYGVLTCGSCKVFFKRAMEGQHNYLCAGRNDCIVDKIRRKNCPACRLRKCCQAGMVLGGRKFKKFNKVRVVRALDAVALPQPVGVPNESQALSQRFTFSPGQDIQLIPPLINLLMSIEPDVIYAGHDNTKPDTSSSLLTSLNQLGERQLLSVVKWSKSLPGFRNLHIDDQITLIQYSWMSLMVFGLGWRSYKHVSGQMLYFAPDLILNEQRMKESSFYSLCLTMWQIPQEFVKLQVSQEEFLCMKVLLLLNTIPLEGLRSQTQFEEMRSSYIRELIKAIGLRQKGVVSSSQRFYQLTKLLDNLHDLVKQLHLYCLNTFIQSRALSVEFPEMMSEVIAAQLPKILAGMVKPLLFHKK
How it was run: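 Antagonist mode with agonist R5020 at 1 nM final and 16 hr incubation at 37C. Reporter was beta-lactamase driven by UAS in HEK293T (PR-UAS-bla), 2% charcoal-stripped serum; signal from LiveBLAzer FRET substrate, 2 hr at room temperature.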

[6] = qHTS assay to identify small molecule agonists of the progesterone receptor (PR) signaling pathway - cell viability counter screen (AID 1346799; calls by dose curve; further: nearly all actives have a fitted effect of over 45% in size)
How it was run: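 Cytotoxicity measured by CellTiter-Glo luminescence (30 min, RT) in the same wells as the PR beta-lactamase agonist read. Those HEK293T cells had 16 h compound treatment at 37 C in 2% charcoal-stripped FBS medium.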

[7] = qHTS assay to identify small molecule antagonists of the TGF-beta/Smad signaling pathway - cell viability counter screen (AID 1346824); further: nearly all actives have a fitted effect of over 50% in size
How it was run: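 SBE-bla HEK 293T cells were plated overnight at 37 C, then given compounds in DMSO plus TGF-beta1 (added as 0.25 ng/mL solution) for 5 hr. After the bla read, CellTiter-Glo was added to the same wells and luminescence read after 30 min at room temperature.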

[8] = qHTS assay to identify small molecule agonists of the TGF-beta/Smad signaling pathway - cell viability counter screen (AID 1346829); further: top concentration of the series differs between compounds; nearly all actives have a fitted effect of over 45% in size
How it was run: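 HEK 293T SBE-bla line, 5 hr compound exposure at 37 C, multiplexed CellTiter-Glo viability read by luminescence.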

[9] = target: Thyrotropin-releasing hormone receptor (Homo sapiens) (UniProt P34981); test: qHTS assay to identify small molecule antagonists of the thyrotropin-releasing hormone receptor (TRHR) signaling pathway (AID 1346877; active means well fitted inhibition curve with a large enough effect in the repeat runs, not every such curve was filed as active; further: series mostly up to about 51 µM)
Sequence of Thyrotropin-releasing hormone receptor (Homo sapiens) (P34981 whole entry, looked up): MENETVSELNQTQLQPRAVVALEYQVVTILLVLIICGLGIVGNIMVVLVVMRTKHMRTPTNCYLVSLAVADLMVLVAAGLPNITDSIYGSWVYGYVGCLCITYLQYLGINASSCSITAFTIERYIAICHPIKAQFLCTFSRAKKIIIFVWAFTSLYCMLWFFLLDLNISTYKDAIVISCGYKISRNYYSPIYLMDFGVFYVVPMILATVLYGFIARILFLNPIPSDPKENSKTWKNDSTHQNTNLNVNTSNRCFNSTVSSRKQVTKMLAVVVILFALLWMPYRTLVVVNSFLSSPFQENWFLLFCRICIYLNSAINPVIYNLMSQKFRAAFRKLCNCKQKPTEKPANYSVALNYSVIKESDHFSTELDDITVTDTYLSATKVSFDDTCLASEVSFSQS
How it was run: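 Antagonism is measured as suppression of the calcium response to 1 nM TRH in TRHR-HEK293 cells that have been dye-loaded for 2 h at 37 °C after overnight plating. Each compound is tested at 15 concentrations in triplicate.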

[10] = Human pregnane X receptor (PXR) small molecule agonists, qHTS cell viability counter screen (AID 1346977); further: nearly all actives have a fitted effect of over 50% in size
How it was run: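 Same-well viability read: CellTiter-Fluor added after 23 hr compound exposure, fluorescence measured 1 hr later. Cells were PXR-Luc HepG2 seeded at 2,000/well in 5% charcoal-stripped FBS medium, rested 5 hr before dosing at 37 C.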

[11] = Caspase-3/7 induction in HepG2 cells by small molecules, qHTS assay (AID 1346978); further: nearly all actives have a fitted effect of over 15% in size
How it was run: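 Wild-type HepG2 cells (2,000/well) were settled 5 h at 37 C, 5% CO2, then exposed to compounds in DMSO for 17 h. Caspase-3/7 activity was read by luminescence 30 min after adding Caspase-Glo 3/7 reagent at room temperature.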

[12] = Caspase-3/7 induction in CHO-K1 cells by small molecules, qHTS assay (AID 1346980); further: nearly all actives have a fitted effect of over 15% in size
How it was run: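 Wild-type cells were seeded at 1,500 per well and settled 5 hr at 37 C, 5% CO2, then exposed to DMSO-dissolved compounds for 17 hr. Caspase-Glo 3/7 reagent was added, and luminescence was read after 30min at room temperature.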

[13] = Caspase-3/7 induction in HepG2 cells by small molecules, qHTS cell viability counter screen (AID 1346981); further: series mostly up to about 92 µM; nearly all actives have a fitted effect of over 30% in size
How it was run: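 Cell viability is measured as a cytotoxicity counter screen alongside the Caspase-Glo 3/7 readout in identical wells. Wild-type HepG2 cells are treated with test compounds for 16 hr at 37 C before CellTiter-Fluor addition and a 1-hr incubation.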

[14] = target: Progesterone receptor (Homo sapiens) (UniProt P06401); test: qHTS assay to identify small molecule agonists of the progesterone receptor (PR) signaling pathway (AID 1346784; calls by dose curve; further: nearly all actives have a fitted effect of over 30% in size)
How it was run: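 Agonist qHTS: compounds pinned onto 3,000 PR-UAS-bla HEK 293T cells per well in charcoal-stripped serum medium, 16hr at 37C, then beta-lactamase activity measured by LiveBLAzer FRET fluorescence after 2 hours at room temperature.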

[15] = qHTS assay to identify small molecule antagonists of the progesterone receptor (PR) signaling pathway - cell viability counter screen (AID 1346798); further: series mostly up to about 92 µM; nearly all actives have a fitted effect of over 50% in size
How it was run: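 Cytotoxicity read as CellTiter-Glo luminescence (30 min, room temperature) in the same wells as the beta-lactamase readout. HEK293T PR-UAS-bla cells in charcoal-stripped 2% FBS received compound and R5020, then 16 h at 37C, 5% CO2.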

[16] = qHTS assay to identify small molecule agonists of the TGF-beta/Smad signaling pathway (AID 1346859; active means well fitted activation curve with a large enough effect in the signal ratio in the repeat runs, not every such curve was filed as active; the % refers to the signal ratio; further: series mostly up to about 77 µM)
How it was run: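 Fluorescence (ex 405 nm; em 460 and 530 nm) was read 2 h after LiveBLAzer FRET substrate at RT. The preceding compound treatment of overnight-plated SBE-bla HEK293T cells lasted 5 h at 37 C.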

[17] = target: Thyrotropin-releasing hormone receptor (Homo sapiens) (UniProt P34981); test: qHTS assay to identify small molecule agonists of the thyrotropin-releasing hormone receptor (TRHR) signaling pathway (AID 1346891; calls by dose curve; further: series mostly up to about 58 µM)
How it was run: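 Agonist-mode intracellular calcium readout: kinetic fluorescence over 3 min at 1 s intervals after compound addition to TRHR-HEK293 cells (18 h seeded, 2 h dye-loaded at 37 C). Fifteen concentrations, triplicates.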

[18] = Caspase-3/7 induction in CHO-K1 cells by small molecules, qHTS cell viability counter screen (AID 1346979); further: nearly all actives have a fitted effect of over 35% in size
How it was run: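 Cytotoxicity counter screen: CellTiter-Fluor added to compound-treated wild-type CHO-K1 cells at 16 h (37C, 5% CO2), fluorescence measured 1 h later; same wells as caspase-3/7 measurement.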
On the % scale 0 is the no-effect control and ±100 the full control effect.

CN(C)CC/C=C1/c2ccccc2COc2ccc(CC(=O)O)cc21
inactive: outcome [1] | outcome [2] | outcome [3] | outcome [4] | Potency [5] | outcome [6] | outcome [7] | outcome [8] | outcome [9] | outcome [10] | outcome [11] | outcome [12] | outcome [13]

CC(=O)C(C)O (stereo not given)
inactive: outcome [1] | outcome [2] | outcome [3] | outcome [4] | Potency [14] | outcome [15] | outcome [6] | outcome [7] | outcome [8] | outcome [16] | outcome [9] | outcome [17] | outcome [10] | outcome [11] | outcome [12] | outcome [13]

CN1CCOC(c2ccccc2)c2ccccc2C1 (stereo not given)
inactive: outcome [1] | outcome [2] | outcome [3] | outcome [4] | Potency [14] | Potency [5] | outcome [15] | outcome [6] | outcome [7] | outcome [8] | outcome [16] | outcome [9] | outcome [10] | outcome [11] | Potency [18] | outcome [12] | outcome [13]

CC(C)CCOC(=O)c1ccccc1
inactive: outcome [1] | outcome [2] | outcome [3] | outcome [4] | Potency [5] | outcome [15] | outcome [6] | outcome [7] | outcome [8] | outcome [16] | outcome [9] | outcome [17] | outcome [10] | outcome [11] | Potency [18] | outcome [12] | outcome [13]

Cc1ccc(C)c([N+](=O)[O-])c1
inactive: outcome [1] | outcome [2] | outcome [3] | outcome [4] | outcome [15] | outcome [6] | outcome [7] | outcome [8] | outcome [16] | outcome [9] | outcome [17] | outcome [10] | outcome [11] | Potency [18] | outcome [12] | outcome [13]

O=[N+]([O-])c1c(Cl)cc(Cl)cc1Cl
inactive: outcome [1] | outcome [2] | outcome [4] | Potency [14] | outcome [15] | outcome [6] | outcome [7] | outcome [8] | outcome [16] | outcome [9] | outcome [17] | outcome [10] | outcome [11] | Potency [18] | outcome [12] | outcome [13]

O=NN(CCCl)C(=O)NC1CCCCC1
inactive: outcome [1] | outcome [2] | outcome [4] | Potency [14] | Potency [5] | outcome [15] | outcome [6] | outcome [7] | outcome [8] | outcome [16] | outcome [17] | outcome [10] | outcome [11] | Potency [18] | outcome [12] | outcome [13]

CC(C)=CCC/C(C)=C/COC=O
inactive: outcome [1] | outcome [2] | outcome [3] | outcome [4] | outcome [15] | outcome [6] | outcome [7] | outcome [8] | outcome [16] | outcome [9] | outcome [17] | outcome [10] | outcome [11] | Potency [18] | outcome [12] | outcome [13]

ONc1ccccc1
inactive: outcome [1] | outcome [2] | outcome [3] | outcome [4] | Potency [5] | outcome [15] | outcome [6] | outcome [7] | outcome [8] | outcome [16] | outcome [9] | outcome [10] | outcome [11] | Potency [18] | outcome [12] | outcome [13]

Cn1c(=O)c2[nH]c(Br)nc2n(C)c1=O
inactive: outcome [1] | outcome [2] | outcome [3] | outcome [4] | Potency [14] | Potency [5] | outcome [15] | outcome [6] | outcome [7] | outcome [8] | outcome [16] | outcome [17] | outcome [10] | outcome [11] | Potency [18] | outcome [12] | outcome [13]

O=C(O)CONC(=O)c1ccccc1
inactive: outcome [1] | outcome [2] | outcome [3] | outcome [4] | Potency [5] | outcome [15] | outcome [6] | outcome [7] | outcome [8] | outcome [16] | outcome [9] | outcome [17] | outcome [10] | outcome [11] | Potency [18] | outcome [12] | outcome [13]

Cn1c(=O)c2c(ncn2CCO)n(C)c1=O
inactive: outcome [1] | outcome [2] | outcome [3] | outcome [4] | Potency [14] | Potency [5] | outcome [15] | outcome [6] | outcome [7] | outcome [8] | outcome [16] | outcome [17] | outcome [10] | outcome [11] | outcome [12] | outcome [13]

CC(C)OC(=O)CCC(=O)OC(C)C
inactive: outcome [1] | outcome [2] | outcome [3] | outcome [4] | Potency [14] | Potency [5] | outcome [15] | outcome [6] | outcome [7] | outcome [8] | outcome [16] | outcome [17] | outcome [10] | outcome [11] | Potency [18] | outcome [12] | outcome [13]

CCC(=O)CC
inactive: outcome [1] | outcome [4] | Potency [14] | Potency [5] | outcome [6] | outcome [7] | outcome [8] | outcome [16] | outcome [9] | outcome [17] | outcome [10] | outcome [11] | Potency [18] | outcome [12] | outcome [13]

N[C@@H](Cc1ccc(O)cc1)C(=O)O
inactive: activity change, negative = cytotoxicity [1] 2.66% [at 8.39 µM] | cAMP activity change [2] 6.84% [at 8.39 µM] | activity change, negative = inhibition [3] 3.38% [at 8.39 µM] | activity change, negative = cytotoxicity [4] 1.69% [at 8.39 µM] | activation [14] -2.73% [at 8.39 µM] | activity change, negative = cytotoxicity [6] -21.8% [at 8.39 µM] | viability change, negative = cytotoxic [7] -8.39% [at 6.97 µM] | activity change, negative = cytotoxicity [8] 9.15% [at 6.97 µM] | activation [16] 4.2% [at 6.97 µM] | activity, negative = inhibition [9] -2.4% [at 4.65 µM] | activity change, negative = cytotoxicity [10] -1.74% [at 8.39 µM] | caspase activation [11] -1.72% [at 8.39 µM] | activity change, negative = cytotoxicity [18] 1.62% [at 8.39 µM] | caspase-3/7 activation [12] -1.08% [at 8.39 µM] | activity change, negative = cytotoxicity [13] -1.35% [at 8.39 µM]
